Structures are written as SMILES. Unmarked numbers belong to inactive results.

This experiment deals with Vero E6 infected with SARS-CoV-2. Put plainly: inhibition of SARS-CoV-2 cytopathic effect; higher = more antiviral protection, active = above 15. Particulars: 48 h. Background: Damage to the host cells serves as the signal in cytopathic effect assays.

For the compound `CC/C(=C(/CC)c1ccc(O)cc1)c1ccc(O)cc1` [diethylstilbestrol], the “inhibition of SARS-CoV-2 cytopathic effect” value (shortened to “inhibition”) was -1.15% (1 nM); -2.29% (8.33 nM); -2.18% (100 nM); 3.59% (833.33 nM); 6.76% (10000 nM).
Taken in the same sequence, the figures for `CCCC(=O)C1(c2ccccc2)CCN(C(=O)[C@@H](Cc2ccc(OC)cc2)NC(=O)[C@@H](N)Cc2cncn2C)CC1` were 0.65%, -1.21%, 0.17%, -1.38% and 0.37%.
`Cc1ccccc1-c1cc(N2CCN(C)CC2)ncc1N(C)C(=O)C(C)(C)c1cc(C(F)(F)F)cc(C(F)(F)F)c1` [netupitant]: the “inhibition” value is, setting by setting: (1 nM) 0.76%; (8.33 nM) 0.01%; (100 nM) -1.38%; (833.33 nM) -1.26%; (10000 nM) 8.28%.
The like results for `NNC(=O)c1ccncc1` [isoniazid] were, in that order, -3.24%, 0.31%, 0.58%, 3.21% and -1.15%.
Taken in the same sequence, the figures for `CCCC1(CCC)CCC2(CCN(CCCN(CC)CC)C2)CC1` [atiprimod] were -0.73%, 0.69%, 0.76%, -4.7% and -26.6%.
The like results for `CC(C(=O)O)c1cccc(Oc2ccccc2)c1` (stereo not given) [fenoprofen] were, in that order, -0.67%, -2.89%, 0.97%, -1.9% and -3.01%.
For `CC(C)C[C@@H](C=O)NC(=O)[C@H](CC(C)C)NC(=O)[C@H](CC(C)C)NC(=O)OCc1ccccc1`, the “inhibition” value was -0.72% (1 nM); 0.74% (8.33 nM); 9.43% (100 nM); 54% (active) (833.33 nM); 55.5% (active) (10000 nM).
Taken in the same sequence, the figures for `C=C1CC/C=C(\C)CC[C@@H]2[C@@H]1CC2(C)C` [g-caryophyllene] were 1.74%, 2.63%, -0.6%, 1.24% and 1.88%.
With `COCC(=O)O[C@]1(CCN(C)CCCc2nc3ccccc3[nH]2)CCc2cc(F)ccc2[C@@H]1C(C)C` [mibefradil], the “inhibition” value is, setting by setting: (1 nM) -2.83%; (8.33 nM) 0.22%; (100 nM) -2.5%; (833.33 nM) -0.56%; (10000 nM) 62.1% (active).
In the case of `CN1CCCCC1CCN1c2ccccc2Sc2ccc([S+](C)[O-])cc21` (stereo not given) [mesoridazine], the “inhibition” value was -0.86% (1 nM); -1.76% (8.33 nM); -0.98% (100 nM); -3.35% (833.33 nM); -3.76% (10000 nM).
Taken in the same sequence, the figures for `N#Cc1cc(CN2CCC(Nc3ncnc4sc(Cl)cc34)CC2)ccc1F` were 6.81%, 8.07%, 7.98%, 1.59% and 0.56%.
Taken in the same sequence, the figures for `O=C(NO)c1cnc(N2CCN(S(=O)(=O)c3ccc4ccccc4c3)CC2)nc1` were 1.24%, 2.59%, 2.04%, -16.4% and -22.6%.
For `FC(F)OC(F)(F)C(F)Cl` (stereo not given) [enflurane], the “inhibition” value runs as follows: (1 nM) 1.24%; (8.33 nM) 0.43%; (100 nM) 1.56%; (833.33 nM) -3.51%; (10000 nM) -3.14%.
`OC[C@@H](O)[C@@H](O)[C@@H](O)CO` [ribitol]: the “inhibition” value (1 nM) was 2.52%; the “inhibition” value (8.33 nM) is 3.83%; the “inhibition” value (100 nM) is 1.9%; the “inhibition” value (833.33 nM) is 3.1%; the “inhibition” value (10000 nM) is 1.14%.
Taken in the same sequence, the figures for `CN(C)C(=O)CCSC(SCCC(=O)O)c1cccc(/C=C/c2ccc3ccc(Cl)cc3n2)c1` (stereo not given) were -1.06%, -1.39%, 3.57%, 1.55% and 5.11%.
The like results for `CCOc1ccc(NC(=S)N2CCC(C(O)(c3ccccc3)c3ccccc3)CC2)cc1` were, in that order, -2.59%, -1.73%, -2.48%, -3.52% and -4.05%.
Taken in the same sequence, the figures for `COc1ccc(-c2oc3c(CC=C(C)C)c(O)cc(O)c3c(=O)c2O)cc1` [icaritin] were -1.11%, 0.17%, 0.02%, -0.36% and 2.24%.
With `CN(C)CCc1c[nH]c2ccc(Cn3cncn3)cc12` [rizatriptan], the “inhibition” value is, setting by setting: (1 nM) -0.4%; (8.33 nM) 0.07%; (100 nM) -1.66%; (833.33 nM) -0.7%; (10000 nM) -1.6%.
As to `CC1=CC[C@@H](C(C)(C)O)C[C@@H]1O` [sobrepin], the “inhibition” value runs as follows: (1 nM) -10%; (8.33 nM) -11.1%; (100 nM) -11.4%; (833.33 nM) -13.5%; (10000 nM) -10.4%.
The like results for `CC(=O)O[C@]1(C(C)=O)CC[C@H]2[C@@H]3C=C(C)C4=CC(=O)CC[C@@H]4[C@H]3CC[C@@]21C` [nomegestrol-acetate] were, in that order, -1.8%, -1.93%, 0.03%, 1.28% and -2.55%.
Taken in the same sequence, the figures for `O=C(O)C(O)Cc1ccc(O)c(O)c1` (stereo not given) [sodium-danshensu] were 1.07%, -0.48%, 2.17%, -0.61% and -1.7%.
Take `Cn1c(=O)cc(N2CCC[C@@H](N)C2)n(Cc2cc(F)ccc2C#N)c1=O` [trelagliptin]: the “inhibition” value runs as follows: (1 nM) -1.51%; (8.33 nM) 0.34%; (100 nM) 1.49%; (833.33 nM) -0.45%; (10000 nM) 3.01%.
The like results for `N=C(N)c1ccc(OCCCCCOc2ccc(C(=N)N)cc2)cc1` [pentamidine] were, in that order, -3.18%, -3.29%, -4.34%, -11.7% and 1.08%.
Taken in the same sequence, the figures for `O=C1N[C@@H]2[C@@H](O)[C@@H](O)[C@H](O)[C@@H](CO)N2C1=O` [kifunensine] were 0.31%, 1.46%, 3.44%, 4.14% and 14.9%.
Taken in the same sequence, the figures for `O=C(CN1CCN(Cc2ccc3c(c2)OCO3)CC1)N1c2ccccc2Sc2ccccc21` [fenoverine] were 0.16%, -2.81%, 4.98%, -0.47% and -3.71%.
With `Cc1cc2nc3c(=O)[nH]c(=O)nc-3n(C)c2cc1C=O`, the “inhibition” value reads like this: (1 nM) 0.98%; (8.33 nM) -1.25%; (100 nM) -1.28%; (833.33 nM) 2.07%; (10000 nM) 1.18%.
The like results for `CCCCN1CCC(CCC(=O)c2cc(Cl)c(N)cc2OC)CC1` were, in that order, -0.14%, -0.19%, -0.31%, -1.87% and -3.77%.
Taken in the same sequence, the figures for `Cc1cnc(-c2ccccc2C(C)C)nc1NCc1ccc(-n2ccnn2)cc1` were -3.33%, -2.94%, -0.44%, 0.3% and 1.03%.

These data come from the supplement of paper PMC13380429.
